Laboratory results published in PubChem BioAssay AID2315 (National Center for Advancing Translational Sciences (NCATS), 2010).
Several values for one entry are separate records, joined by “and”; a condition that tells them apart may be missing. Equal values may be shown once. Among all 290,000 compounds or so, about 27,000 (9.3%) were called active. Many of the other results were omitted from the sample, so actives are more common in it than they were. A number with no mark means an inactive call. No stated cut-off is given here; in the data, active means inhibition mostly above about 28% (no sharp cut-off); inactive means mostly below about 43%.

Experiment: A qHTS for Small Molecule Inhibitors of Shiga Toxin; further: 0% is about no effect
Conditions: Vero cells, Shiga toxin protein synthesis inhibition reporter; at 38.7 µM, stronger effect = higher value

In order of rising inhibition:
1. O=C(N/C(=C\c1ccc([N+](=O)[O-])cc1)C(=O)N1CCCCC1)c1ccco1  -18.7%
2. O=C(Cc1c(O)c2ccccc2[nH]c1=O)NCc1ccccc1  -13.9%
3. Cc1cccc(NC(=S)N2CCCC(c3nc4ccccc4[nH]3)C2)c1 (configuration not stated)  -11.2%
4. C=CCn1c(SCc2ccccc2)nc2c1c(=O)[nH]c(=O)n2C  -10.2%
5. COc1cc(N2C(=O)CSC2=S)cc(OC)c1OC  -9%
6. COc1cccc(NC(=O)c2nn(-c3ccc(OC)cc3OC)c(=O)c3ccccc23)c1  -8.21%
7. COc1cccc(NC(=O)COC(=O)CCOc2ccccc2OC)c1  -8.03%
8. CCCCC(=O)Nc1ccccc1N1CCN(c2ccc(F)cc2)CC1  -8.03%
9. Cc1c(C(=O)NC(C)C2CC3CCC2C3)cccc1[N+](=O)[O-] (configuration not stated)  -7.71%
10. COc1cc(C(=O)NN(CCC#N)C2=NS(=O)(=O)c3ccccc32)cc(OC)c1OC  -7%
11. CCCNC(=O)c1ccc(Cl)c(Cl)c1  -6.36%
12. Cc1[nH][nH]c(=O)c1C(c1ccc2c(c1)OCO2)c1c(C)[nH][nH]c1=O  -5.46%
13. CCOc1ccccc1CNS(=O)(=O)c1cc(-c2cc(C)no2)ccc1C  -5.31%
14. CCn1c(SCC(=O)NC2CC2)nnc1-c1ccccc1OC  -5.24%
15. O=C(c1ccc(CS(=O)(=O)c2ccccc2)o1)N1CCN(c2ccccc2)CC1  -5.16%
16. CC1CCC(NS(=O)(=O)c2ccc3c(c2)CC(=O)N3)CC1 (configuration not stated)  -4.99%
17. Cc1[nH][nH]c(=O)c1N=Nc1ccccc1  -4.84%
18. O=C1/C(=C/c2ccc(F)cc2)SC(=S)N1CCCC(=O)N1CCCCC1CCO (configuration not stated)  -4.46%
19. COc1ccc(/C=C/C(=O)OCC(=O)Nc2cccc(Oc3ccccc3)c2)c(OC)c1  -4.44%
20. COC(=O)/C(NC(C)=O)=C(\C)c1ccc(Cl)cc1  -4.26%
21. O=C(CNCc1ccc(F)cc1)Nc1ccccc1-c1ccccc1  -4.12%
22. CC(=O)Nc1ccc(NC(=O)C2CCCN(S(=O)(=O)c3ccc(Cl)cc3)C2)cc1 (configuration not stated)  -4.09%
23. O=C(CCOc1ccccc1)NCc1ccccc1  -3.66%
24. O=C(CSc1nnc(CNC(=O)c2ccc(F)cc2)o1)Nc1ccc2c(c1)OCO2  -2.6%
25. O=C(C1CCCO1)N1CCN(C(=S)Nc2cccc(Cl)c2)CC1 (configuration not stated)  -2.49%
26. CCCNC(=O)CCc1c(C)nc2c(c(C)nn2-c2ccc(C)cc2)c1C  -2.23%
27. CN(C)CCCN(C(=O)c1ccc(S(=O)(=O)N2CCCc3ccccc32)cc1)c1nc2ccc(F)cc2s1  -2.08%
28. COc1ccc(OC(C)C(=O)NCCc2nc3ccccc3[nH]2)cc1 (configuration not stated)  -1.88%
29. COC(=O)c1ccccc1NC(=S)NC(=O)c1ccccc1F  -1.7%
30. COc1ccc(-n2nc(C(=O)Nc3cc(OC)c(OC)c(OC)c3)c3ccccc3c2=O)c(OC)c1  -1.7%
31. O=C(O)c1ccc(OCC2CCCO2)cc1 (configuration not stated)  -1.54%
32. O=C(O)c1ccccc1NC(=O)c1ccccc1-c1ccccc1C(=O)O  -1.49%
33. Cc1cc(C)c(S(=O)(=O)c2ccc(F)cc2C)c(=O)[nH]1  3.7%
34. COC(=O)C1=CN(c2ccc(F)c(F)c2)C=C(C(=O)OC)C1c1ccc([N+](=O)[O-])cc1  3.77%
35. COC(=O)c1cn(C(=O)c2ccc(Cl)cc2)c2ccccc12  10.5%
36. Cc1cc(=O)cc(C)n1-c1ccc(Cl)c(Cl)c1  14.3%
37. COCCn1cnc2c1c(=O)n(Cc1ccc(Br)cc1)c(=O)n2Cc1ccccc1  15.6%
38. Nc1nc(Nc2ccccc2)nc(NCCO)c1[N+](=O)[O-]  16.8%
39. O=C(/C=C\NCC(=O)c1ccccc1)c1ccccc1  17.6%
40. O=C(CSc1nc2nccnc2c(=O)n1Cc1cccs1)Nc1ccccc1F  18.1%
41. COc1ccc(C2(C)NC(=O)N(CC(=O)c3ccc4c(c3)OCO4)C2=O)cc1 (configuration not stated)  20.5%
42. CCCCC(=O)NCc1ccc(F)cc1  21.3%
43. Cc1csc(NC(=O)NC2(C(F)(F)F)Oc3ccccc3O2)n1  24.4%
44. Cc1cc(NC(=O)Nc2ccccc2[N+](=O)[O-])no1  28.7%
45. CN(C)CCNC(=O)c1[nH]nc2c1CCc1ccccc1-2  35.7%
46. CN(Cc1ccco1)S(=O)(=O)c1nnc(NC(=O)c2ccccc2)s1  38.9%
47. c1ccc2c(CSCc3nc4ccccc4[nH]3)cccc2c1  42.3%
48. COc1cccc(Nc2nc(N)c([N+](=O)[O-])c(NCc3ccco3)n2)c1  45.8%

In the case of `CNc1nc(Nc2ccc(C)c(Cl)c2)nc(N)c1[N+](=O)[O-]`, the inhibition was 68.3% (active).
In the case of `COc1cc(/C=C/C(=O)OCC(=O)Nc2cccc(Oc3ccccc3)c2)ccc1O`, the inhibition was 51.6% (active).
For `O=C(NC(=S)Nc1ccccc1C(=O)O)c1ccc(-c2ccc(Br)cc2)o1`, the inhibition was 125% (active).
With `CCCNC(=O)c1c(Cl)cnn1-c1ccc(C)cc1` the inhibition was 59.9% (active).
With `COc1ccc(-n2nc(C(=O)NCC(=O)N3CCN(c4ccccc4OC)CC3)c3ccccc3c2=O)c(OC)c1` the inhibition was 73.3% (active).
In the case of `Cc1csc(NC(=O)Nc2ccccc2[N+](=O)[O-])n1`, the inhibition was 67.7% (active).
With `Nc1[nH][nH]c(=O)c1N=Nc1ccc2c(c1)OCO2` the inhibition was 74.5% (active).
For `Clc1ccccc1SCc1nc2ccccc2[nH]1`, the inhibition was 79.4% (active).
In the case of `COC(=O)C(=Nc1ccccc1)/C(C(=O)C(=O)N(C)c1ccccc1)=C(\O)c1ccc(Cl)cc1`, the inhibition was 127% (active).
With `Cc1ccc(C2CCN(C(=S)Nc3cccc(Cl)c3)C2)cc1` (configuration not stated) the inhibition was 47.7% (active).
With `O=C(CCCc1ccccc1)NCc1ccccc1` the inhibition was 39.1% (active).
With `O=C(O)CCCc1ccccc1` the inhibition was -13.8% and 15.3%.
With `O=C(Cc1ccccc1)NCc1ccc(F)cc1` the inhibition was 55.7% (active).
In the case of `O=C(/C=C/NCc1ccc(F)cc1)c1ccccc1`, the inhibition was 61.7% (active).
